Assay results as given in the supplement of paper PMC10849652.
The full data set covers some 7,900 targets. This sample favours those with a hit. About 0.6% of all pairs of compound and target were hits.

Assays:
Test in all cases: log2 fold change, soluble protein after heating vs DMSO (PISA); higher = thermal stabilisation; K562 cells, 10 uM, 30 min; active = over 0.2 and 3.5 SD of the protein, either way, in both replicates (recomputed)
[1] = compound: COC1=CC=C(C=C1)CN2C=CC3=C2C=C(C=C3)C(=O)NO
In short: (§1)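 Quantification of soluble protein used TMTpro 16plex LC-MS/MS, with channel sums equalised. Samples were the supernatant after 21,000xg for 90 min of pooled aliquots from K562 cells (2×10^6 cells/mL) treated with 10 μM compound for 30 min, heated for 3 min over 48°C-58°C, and extracted in PBS with 0.5% NP-40 at 4°C. Values, from duplicates, describe thermal stability against control samples on a log2 fold-change scale.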

filanesib = compound: CON(C)C(=O)N1N=C(c2cc(F)ccc2F)S[C@@]1(CCCN)c1ccccc1 [filanesib]
In short: as §1

zotarolimus = compound: CO[C@H]1C[C@@H]2CC[C@@H](C)[C@@](O)(O2)C(=O)C(=O)N2CCCC[C@H]2C(=O)O[C@H]([C@H](C)C[C@@H]2CC[C@H](n3cnnn3)[C@H](OC)C2)CC(=O)[C@H](C)/C=C(\C)[C@@H](O)[C@@H](OC)C(=O)[C@H](C)C[C@H](C)/C=C/C=C/C=C/1C [zotarolimus]
In short: as §1

idasanutlin = compound: COc1cc(C(=O)O)ccc1NC(=O)[C@@H]1N[C@@H](CC(C)(C)C)[C@](C#N)(c2ccc(Cl)cc2F)[C@H]1c1cccc(Cl)c1F [idasanutlin]
In short: as §1

alisertib = compound: COc1cc(Nc2ncc3c(n2)-c2ccc(Cl)cc2C(c2c(F)cccc2OC)=NC3)ccc1C(=O)O [alisertib]
In short: as §1

[2] = compound: COc1cc2nc(-c3cc(F)ccc3O)nc(N[C@@H]3CNC[C@H]3C(C)(C)O)c2cc1OC
In short: as §1

gefitinib = compound: COc1cc2ncnc(Nc3ccc(F)c(Cl)c3)c2cc1OCCCN1CCOCC1 [gefitinib]
In short: as §1

[3] = compound: COc1cccc2cc(-c3nc([C@H]4CC[C@H](C(=O)O)CC4)n4ncnc(N)c34)[nH]c12
In short: as §1

lapatinib = compound: CS(=O)(=O)CCNCc1ccc(-c2ccc3ncnc(Nc4ccc(OCc5cccc(F)c5)c(Cl)c4)c3c2)o1 [lapatinib]
In short: as §1

pictilisib = compound: CS(=O)(=O)N1CCN(Cc2cc3nc(-c4cccc5[nH]ncc45)nc(N4CCOCC4)c3s2)CC1 [pictilisib]
In short: as §1

[4] = compound: CS(=O)(=O)c1ccc(-c2cnc(N)c(C(=O)Nc3ccccc3)n2)cc1
In short: as §1

crizotinib = compound: C[C@@H](Oc1cc(-c2cnn(C3CCNCC3)c2)cnc1N)c1c(Cl)ccc(F)c1Cl [crizotinib]
In short: as §1

[5] = compound: C[C@@H]1COCCN1C2=NC(=NC(=C2)C3(CC3)S(=O)(=O)C)C4=C5C=CNC5=CC=C4
In short: as §1

[6] = compound: C[C@H](C1=CC=C(C=C1)C(=O)NC2=C3C=CNC3=NC=C2)N
In short: as §1

duvelisib = compound: C[C@H](Nc1ncnc2nc[nH]c12)c1cc2cccc(Cl)c2c(=O)n1-c1ccccc1 [duvelisib]
In short: as §1

gandotinib = compound: Cc1cc(Nc2cc(CN3CCOCC3)c3nc(C)c(Cc4ccc(Cl)cc4F)n3n2)n[nH]1 [gandotinib]
In short: as §1

[7] = compound: Cc1cc(SCc2sc(-c3ccc(C(F)(F)F)cc3)nc2C)ccc1OCC(=O)O
In short: as §1

doramapimod = compound: Cc1ccc(-n2nc(C(C)(C)C)cc2NC(=O)Nc2ccc(OCCN3CCOCC3)c3ccccc23)cc1 [doramapimod]
In short: as §1

ispinesib = compound: Cc1ccc(C(=O)N(CCCN)[C@@H](c2nc3cc(Cl)ccc3c(=O)n2Cc2ccccc2)C(C)C)cc1 [ispinesib]
In short: as §1

tozasertib = compound: Cc1cc(Nc2cc(N3CCN(C)CC3)nc(Sc3ccc(NC(=O)C4CC4)cc3)n2)n[nH]1 [tozasertib]
In short: as §1

Measured: log2 fold change

GEMIN2 (UniProt O14893)
Sequence of UniProt O14893 (O14893 whole entry, looked up): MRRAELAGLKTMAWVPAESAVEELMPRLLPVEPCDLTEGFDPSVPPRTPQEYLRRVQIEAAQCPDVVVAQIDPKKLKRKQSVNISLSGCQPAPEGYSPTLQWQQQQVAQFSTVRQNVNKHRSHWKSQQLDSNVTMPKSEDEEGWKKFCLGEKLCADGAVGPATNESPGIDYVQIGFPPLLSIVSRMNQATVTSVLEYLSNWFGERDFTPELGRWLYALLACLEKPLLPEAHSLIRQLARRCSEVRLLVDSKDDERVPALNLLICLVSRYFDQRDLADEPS
inactive: [1] -0.099 | filanesib 0.132 | zotarolimus -0.093 | idasanutlin 0.034 | alisertib -0.017 | [2] -0.045 | gefitinib 0.032 | [3] -0.029 | lapatinib 0.034 | pictilisib 0.016 | [4] 0.032 | crizotinib -0.043 | [5] 0.001 | [6] 0.061 | duvelisib -0.129 | gandotinib 0.02 | [7] -0.013 | doramapimod 0.029 | ispinesib -0.149

HMG20A (UniProt Q9NP66)
Sequence of UniProt Q9NP66 (Q9NP66 whole entry, looked up): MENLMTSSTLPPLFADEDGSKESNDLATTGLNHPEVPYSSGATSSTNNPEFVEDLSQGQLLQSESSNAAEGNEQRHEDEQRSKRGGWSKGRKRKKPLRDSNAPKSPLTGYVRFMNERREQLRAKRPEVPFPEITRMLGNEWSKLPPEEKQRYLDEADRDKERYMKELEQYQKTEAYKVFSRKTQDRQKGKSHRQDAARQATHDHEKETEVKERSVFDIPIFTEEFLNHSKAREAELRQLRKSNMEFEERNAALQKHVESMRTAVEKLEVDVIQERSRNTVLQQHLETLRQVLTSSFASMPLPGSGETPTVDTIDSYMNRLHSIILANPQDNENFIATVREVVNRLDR
inactive: [1] -0.045 | filanesib 0.05 | zotarolimus 0.078 | idasanutlin -0.21 | alisertib -0.016 | [2] 0.147 | gefitinib 0.065 | [3] -0.021 | lapatinib -0.088 | pictilisib 0.145 | [4] -0.042 | crizotinib 0.07 | [5] -0.018 | [6] -0.199 | duvelisib 0 | gandotinib 0.104 | tozasertib -0.035 | [7] -0.087 | doramapimod 0.071 | ispinesib 0.352

HS1BP3 (UniProt Q53T59)
Sequence of UniProt Q53T59 (Q53T59 whole entry, looked up): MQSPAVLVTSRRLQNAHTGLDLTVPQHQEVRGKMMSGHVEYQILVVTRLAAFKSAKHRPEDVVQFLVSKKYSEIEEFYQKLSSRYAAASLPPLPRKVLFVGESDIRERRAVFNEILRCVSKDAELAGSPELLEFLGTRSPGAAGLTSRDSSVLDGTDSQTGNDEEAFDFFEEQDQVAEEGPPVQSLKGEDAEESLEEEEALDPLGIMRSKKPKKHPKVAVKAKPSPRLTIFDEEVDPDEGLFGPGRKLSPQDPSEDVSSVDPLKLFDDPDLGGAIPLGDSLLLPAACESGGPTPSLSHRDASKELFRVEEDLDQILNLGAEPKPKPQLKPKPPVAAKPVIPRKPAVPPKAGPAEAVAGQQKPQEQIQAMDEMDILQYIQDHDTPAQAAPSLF
inactive: [1] 0.032 | filanesib -0.085 | zotarolimus 0.02 | idasanutlin 0.039 | [2] 0.087 | gefitinib -0.196 | lapatinib 0.118 | [4] 0.06 | crizotinib -0.044 | [5] 0.028 | [6] 0.143 | duvelisib 0.096 | [7] -0.012 | doramapimod 0.089 | ispinesib -0.165

GTPBP6 (UniProt O43824)
Sequence of UniProt O43824 (O43824 whole entry, looked up): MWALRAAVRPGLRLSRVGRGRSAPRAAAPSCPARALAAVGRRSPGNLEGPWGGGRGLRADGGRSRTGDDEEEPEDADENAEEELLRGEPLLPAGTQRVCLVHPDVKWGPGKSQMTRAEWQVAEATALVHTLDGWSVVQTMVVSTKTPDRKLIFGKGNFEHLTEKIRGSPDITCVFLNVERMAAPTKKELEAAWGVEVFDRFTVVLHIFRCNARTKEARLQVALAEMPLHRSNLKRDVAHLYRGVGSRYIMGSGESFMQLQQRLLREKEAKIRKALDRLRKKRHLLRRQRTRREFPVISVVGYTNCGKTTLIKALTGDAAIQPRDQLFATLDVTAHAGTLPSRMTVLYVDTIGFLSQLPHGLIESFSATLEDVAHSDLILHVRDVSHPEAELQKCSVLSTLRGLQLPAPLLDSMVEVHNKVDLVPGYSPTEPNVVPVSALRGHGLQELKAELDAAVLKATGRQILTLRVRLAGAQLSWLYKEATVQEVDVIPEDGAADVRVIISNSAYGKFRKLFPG
inactive: [1] -0.105 | filanesib 0.049 | zotarolimus 0.061 | idasanutlin 0.018 | alisertib -0.217 | gefitinib -0.146 | [3] 0 | pictilisib -0.012 | [4] -0.002 | crizotinib 0.012 | [5] 0.197 | [6] -0.066 | duvelisib -0.002 | gandotinib 0.003 | tozasertib 0.087 | [7] -0.006 | doramapimod 0.06 | ispinesib 0.076

GNAI3 (UniProt P08754)
Sequence of UniProt P08754 (P08754 whole entry, looked up): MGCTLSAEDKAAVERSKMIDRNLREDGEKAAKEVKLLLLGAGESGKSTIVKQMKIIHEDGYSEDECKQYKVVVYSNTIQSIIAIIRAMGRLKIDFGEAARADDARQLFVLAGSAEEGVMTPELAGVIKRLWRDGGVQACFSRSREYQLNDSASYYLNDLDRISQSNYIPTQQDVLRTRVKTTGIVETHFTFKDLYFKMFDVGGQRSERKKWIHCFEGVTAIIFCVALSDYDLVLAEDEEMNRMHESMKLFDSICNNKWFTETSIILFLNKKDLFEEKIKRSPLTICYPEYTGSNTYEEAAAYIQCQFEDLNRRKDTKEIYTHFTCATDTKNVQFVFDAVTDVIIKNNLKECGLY
inactive: [1] -0.041 | filanesib -0.002 | zotarolimus -0.081 | idasanutlin -0.004 | alisertib -0.124 | [2] 0.066 | gefitinib 0.118 | [3] -0.013 | lapatinib 0.009 | pictilisib 0.059 | [4] 0.121 | crizotinib 0.103 | [5] -0.122 | [6] 0.003 | duvelisib 0.002 | gandotinib 0.039 | tozasertib -0.023 | [7] -0.014 | doramapimod 0.036 | ispinesib -0.008

IFRD2 isoform 2 (UniProt Q12894)
Sequence of UniProt Q12894 (Q12894 whole entry, looked up): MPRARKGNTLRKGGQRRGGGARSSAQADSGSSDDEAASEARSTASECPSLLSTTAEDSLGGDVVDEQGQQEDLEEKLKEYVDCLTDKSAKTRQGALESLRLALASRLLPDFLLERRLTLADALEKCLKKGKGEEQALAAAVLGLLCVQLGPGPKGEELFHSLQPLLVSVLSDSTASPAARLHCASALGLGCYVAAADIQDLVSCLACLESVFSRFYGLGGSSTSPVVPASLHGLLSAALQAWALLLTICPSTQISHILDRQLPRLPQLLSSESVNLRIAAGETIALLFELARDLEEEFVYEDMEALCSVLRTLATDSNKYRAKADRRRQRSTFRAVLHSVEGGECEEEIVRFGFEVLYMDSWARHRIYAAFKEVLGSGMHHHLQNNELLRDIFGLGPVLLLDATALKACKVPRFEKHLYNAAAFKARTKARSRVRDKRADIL
active: [3] 0.508
inactive: [1] -0.073 | filanesib 0.008 | zotarolimus 0.24 | idasanutlin 0 | alisertib -0.278 | [2] -0.219 | gefitinib 0.128 | lapatinib 0.037 | pictilisib 0.336 | [4] 0.352 | crizotinib -0.047 | [5] 0.396 | [6] -0.035 | duvelisib 0.024 | gandotinib 0.155 | tozasertib -0.123 | [7] -0.059 | doramapimod 0.052 | ispinesib 0.089

FBXO3 (UniProt Q9UK99)
Sequence of UniProt Q9UK99 (Q9UK99 whole entry, looked up): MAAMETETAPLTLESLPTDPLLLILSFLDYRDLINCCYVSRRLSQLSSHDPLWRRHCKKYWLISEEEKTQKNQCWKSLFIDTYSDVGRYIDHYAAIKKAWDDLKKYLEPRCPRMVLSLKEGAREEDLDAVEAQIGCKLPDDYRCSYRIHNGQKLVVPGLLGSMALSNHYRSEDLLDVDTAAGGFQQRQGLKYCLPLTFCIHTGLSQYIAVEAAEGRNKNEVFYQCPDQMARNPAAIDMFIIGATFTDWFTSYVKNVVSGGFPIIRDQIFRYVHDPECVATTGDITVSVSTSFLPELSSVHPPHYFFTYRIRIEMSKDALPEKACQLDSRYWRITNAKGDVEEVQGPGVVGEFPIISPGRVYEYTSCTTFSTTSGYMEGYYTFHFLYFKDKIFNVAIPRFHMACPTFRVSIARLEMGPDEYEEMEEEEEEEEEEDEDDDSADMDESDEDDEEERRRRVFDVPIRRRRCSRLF
inactive: [1] 0.011 | filanesib -0.053 | zotarolimus -0.022 | idasanutlin 0.032 | alisertib -0.071 | [2] -0.013 | gefitinib 0.011 | [3] 0.025 | lapatinib 0.028 | pictilisib -0.023 | [4] 0.055 | crizotinib 0.005 | [5] -0.095 | [6] 0.008 | duvelisib -0.025 | gandotinib -0.112 | tozasertib -0.046 | [7] -0.025 | doramapimod -0.003 | ispinesib 0.082

HNRNPH1 (UniProt P31943)
Sequence of UniProt P31943 (P31943 whole entry, looked up): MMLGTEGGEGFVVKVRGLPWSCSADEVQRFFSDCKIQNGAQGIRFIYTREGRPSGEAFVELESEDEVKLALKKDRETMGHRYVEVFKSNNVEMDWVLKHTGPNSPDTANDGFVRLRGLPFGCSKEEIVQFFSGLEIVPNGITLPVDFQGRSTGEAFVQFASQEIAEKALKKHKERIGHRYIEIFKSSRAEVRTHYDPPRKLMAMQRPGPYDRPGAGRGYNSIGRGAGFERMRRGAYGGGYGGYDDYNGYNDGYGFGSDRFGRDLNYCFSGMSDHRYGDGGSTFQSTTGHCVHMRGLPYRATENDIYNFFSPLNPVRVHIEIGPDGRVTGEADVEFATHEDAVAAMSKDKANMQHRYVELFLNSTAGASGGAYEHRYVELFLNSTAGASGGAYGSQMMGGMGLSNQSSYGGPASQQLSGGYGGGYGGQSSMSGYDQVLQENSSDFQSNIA
inactive: [1] 0.069 | filanesib 0 | zotarolimus 0.091 | idasanutlin 0.048 | alisertib 0.028 | [2] -0.192 | gefitinib -0.015 | [3] 0.068 | lapatinib 0.046 | pictilisib -0.135 | [4] 0.027 | crizotinib -0.171 | [5] -0.012 | [6] 0.02 | duvelisib -0.026 | gandotinib -0.017 | tozasertib -0.01 | [7] 0.126 | doramapimod -0.012 | ispinesib -0.068

HNRNPK isoform 2 (UniProt P61978)
inactive: [1] 0.008 | filanesib -0.001 | zotarolimus -0.022 | idasanutlin -0.011 | alisertib -0.004 | [2] -0.035 | gefitinib 0.051 | [3] 0.049 | lapatinib -0.016 | pictilisib 0.004 | [4] -0.01 | crizotinib 0.072 | [5] 0.074 | [6] -0.028 | duvelisib 0.036 | gandotinib -0.108 | tozasertib -0.021 | [7] 0.052 | doramapimod -0.064 | ispinesib -0.025

GNG5 (UniProt P63218)
Sequence of UniProt P63218 (P63218 whole entry, looked up): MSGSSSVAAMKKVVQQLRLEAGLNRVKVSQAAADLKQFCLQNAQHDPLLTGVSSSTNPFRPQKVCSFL
inactive: [1] 0.082 | filanesib 0.086 | zotarolimus -0.016 | idasanutlin 0.065 | alisertib -0.146 | [2] -0.022 | gefitinib 0.224 | [3] 0.079 | lapatinib -0.006 | pictilisib -0.087 | [4] 0.014 | crizotinib 0.094 | [5] 0.207 | [6] -0.13 | duvelisib 0.134 | gandotinib 0.055 | tozasertib 0.063 | [7] -0.071 | doramapimod 0.008 | ispinesib 0.216

HSPA8 (UniProt E9PN89)
inactive: [1] -0.312 | filanesib 0.126 | zotarolimus -0.036 | idasanutlin 0.113 | alisertib 0.042 | [2] 0.191 | gefitinib 0.035 | [3] 0.126 | lapatinib -0.426 | pictilisib 0.134 | [4] 0.12 | crizotinib 0.063 | [5] 0.024 | [6] 0.377 | gandotinib -0.068 | tozasertib -0.122 | doramapimod 0

GGA2 (UniProt Q9UJY4)
Sequence of UniProt Q9UJY4 (Q9UJY4 whole entry, looked up): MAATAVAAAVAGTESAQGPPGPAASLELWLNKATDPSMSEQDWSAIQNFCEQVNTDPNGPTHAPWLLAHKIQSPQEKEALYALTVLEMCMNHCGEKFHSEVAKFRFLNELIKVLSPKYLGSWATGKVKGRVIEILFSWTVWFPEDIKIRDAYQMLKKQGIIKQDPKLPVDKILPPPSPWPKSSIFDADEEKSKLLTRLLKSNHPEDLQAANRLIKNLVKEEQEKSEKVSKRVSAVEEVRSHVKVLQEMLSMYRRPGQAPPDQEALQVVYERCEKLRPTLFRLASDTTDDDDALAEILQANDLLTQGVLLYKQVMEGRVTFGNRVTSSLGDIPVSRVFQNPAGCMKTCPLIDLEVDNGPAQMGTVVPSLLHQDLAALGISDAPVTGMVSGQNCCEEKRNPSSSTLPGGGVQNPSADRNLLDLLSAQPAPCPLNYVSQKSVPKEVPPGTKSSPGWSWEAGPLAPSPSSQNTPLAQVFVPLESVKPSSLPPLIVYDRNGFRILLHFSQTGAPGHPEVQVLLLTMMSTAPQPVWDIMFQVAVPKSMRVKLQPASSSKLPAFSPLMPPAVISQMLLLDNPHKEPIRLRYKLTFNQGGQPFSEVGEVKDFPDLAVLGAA
inactive: [1] 0.012 | filanesib -0.09 | zotarolimus 0.069 | idasanutlin -0.017 | alisertib -0.067 | [2] 0.181 | gefitinib -0.004 | [3] 0.112 | lapatinib -0.027 | [4] 0.038 | crizotinib -0.089 | [5] 0.032 | [6] 0.036 | duvelisib 0.053 | tozasertib -0.025 | [7] 0.015 | doramapimod 0.009 | ispinesib -0.177

GDPD1 (UniProt Q8N9F7)
Sequence of UniProt Q8N9F7 (Q8N9F7 whole entry, looked up): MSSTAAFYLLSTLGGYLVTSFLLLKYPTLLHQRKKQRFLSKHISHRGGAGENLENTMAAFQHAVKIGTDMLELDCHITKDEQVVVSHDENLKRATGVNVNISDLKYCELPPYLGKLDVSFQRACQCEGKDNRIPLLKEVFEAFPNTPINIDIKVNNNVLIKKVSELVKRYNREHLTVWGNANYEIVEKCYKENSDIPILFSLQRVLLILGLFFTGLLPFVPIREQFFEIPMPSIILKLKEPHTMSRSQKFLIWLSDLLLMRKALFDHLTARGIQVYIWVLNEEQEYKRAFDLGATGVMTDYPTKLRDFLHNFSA
active: [1] 0.353 | ispinesib 0.353
inactive: filanesib 0.056 | zotarolimus 0.13 | idasanutlin 0.156 | alisertib -0.068 | [2] 0.208 | gefitinib 0.067 | [3] 0.021 | lapatinib 0.04 | pictilisib 0.085 | [4] 0.086 | crizotinib 0.035 | [5] 0.074 | [6] -0.057 | duvelisib 0.023 | gandotinib 0.012 | tozasertib 0.043 | [7] -0.033 | doramapimod 0.078

GEMIN6 (UniProt Q8WXD5)
Sequence of UniProt Q8WXD5 (Q8WXD5 whole entry, looked up): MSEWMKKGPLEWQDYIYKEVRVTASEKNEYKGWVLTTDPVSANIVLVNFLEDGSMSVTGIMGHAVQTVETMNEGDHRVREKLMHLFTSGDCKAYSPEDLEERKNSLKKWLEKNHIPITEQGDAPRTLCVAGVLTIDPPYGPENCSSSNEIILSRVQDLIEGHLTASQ
inactive: [1] 0.001 | filanesib 0.005 | zotarolimus 0.154 | idasanutlin 0.071 | alisertib -0.019 | [2] 0.006 | gefitinib -0.003 | [3] 0.096 | lapatinib -0.077 | pictilisib 0.064 | [4] -0.076 | crizotinib -0.055 | [5] 0.097 | [6] 0.091 | duvelisib 0.088 | gandotinib 0.034 | tozasertib -0.028 | [7] 0.034 | doramapimod -0.016 | ispinesib -0.017

GLA (UniProt P06280)
Sequence of UniProt P06280 (P06280 whole entry, looked up): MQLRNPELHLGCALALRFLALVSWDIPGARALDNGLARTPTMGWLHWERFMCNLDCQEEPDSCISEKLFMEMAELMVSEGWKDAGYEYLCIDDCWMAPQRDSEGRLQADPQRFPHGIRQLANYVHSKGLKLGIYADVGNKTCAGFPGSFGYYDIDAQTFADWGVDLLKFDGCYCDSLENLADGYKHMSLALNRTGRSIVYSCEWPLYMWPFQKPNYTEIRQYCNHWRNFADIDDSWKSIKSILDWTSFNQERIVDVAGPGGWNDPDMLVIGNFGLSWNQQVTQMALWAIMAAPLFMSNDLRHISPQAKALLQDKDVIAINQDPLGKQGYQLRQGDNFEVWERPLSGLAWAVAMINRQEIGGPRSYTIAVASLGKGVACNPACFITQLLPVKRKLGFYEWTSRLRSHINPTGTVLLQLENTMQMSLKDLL
inactive: [1] 0.033 | filanesib -0.048 | zotarolimus -0.003 | idasanutlin 0.06 | alisertib -0.089 | [2] 0.018 | gefitinib -0.011 | [3] 0.01 | lapatinib -0.026 | pictilisib -0.06 | [4] -0.033 | crizotinib -0.205 | [5] -0.019 | [6] 0.018 | duvelisib -0.027 | gandotinib -0.066 | tozasertib -0.03 | [7] 0.034 | doramapimod -0.036 | ispinesib -0.148

FBXO7 (UniProt Q9Y3I1)
inactive: [1] 0.037 | filanesib -0.069 | zotarolimus -0.026 | idasanutlin -0.04 | alisertib -0.082 | [2] 0.082 | gefitinib -0.023 | [3] 0.011 | lapatinib -0.082 | pictilisib 0.036 | [4] 0.038 | crizotinib 0.041 | [5] 0.061 | [6] -0.023 | duvelisib 0.015 | gandotinib -0.194 | tozasertib -0.018 | [7] 0.083 | doramapimod -0.029 | ispinesib 0.098
